Measurements reported in PubChem BioAssay AID624331 (National Center for Advancing Translational Sciences (NCATS), 2012).
Results filed as inconclusive are left out. Entries that show only a call come without a potency. Active and inactive are the calls of the source. Calls come from the whole dose curve; as a rule, active = well fitted activation curve with a large enough effect; inconclusive = small, poorly fitted or top-dose-only effect; inactive = no such curve, though single readings can be large or run the other way.

Assay: qHTS assay for re-activators of p53 using a Luc reporter: Hit Validation with no p53 Expressed
Conditions: p53-null cells, luciferase reporter counter-screen; series mostly up to 46.1 µM
Procedure, shortened: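 Counter-screen of primary hits in a cell line not transfected with p53, in Opti-MEM with 10% FBS; compounds at several concentrations (10 mM stock, 1:5; top 46.1 µM in well), 24 h at 37 deg C, 5% CO2. Luminescence read after 10 min with Amplite reagent.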

Row | Structure (SMILES) | Potency
1 | c1ccc(-c2cn3c(n2)SCC3)cc1 | inactive
2 | CN1CCN(c2ncnc3c2cnn3-c2ccc(Cl)cc2)CC1 | inactive
3 | O=C(COC(=O)CNC(=O)c1ccc([N+](=O)[O-])o1)Nc1ncc(C(F)(F)F)cc1Cl | inactive
4 | C(=N\Nc1nc2ccccc2s1)/c1ccc2c(c1)OCO2 | inactive
5 | COCCSc1nnc(NC(=O)CCS(=O)(=O)c2ccccc2)s1 | inactive
6 | Cc1cccc(NC(=S)NC(=O)C2CC2)c1 | inactive
7 | COc1ccc(CNC(=O)NC2CCCCC2)cc1 | inactive
8 | S=C(Nc1ccccc1)Nc1nc2ccccc2n1CCOc1ccc(Br)cc1 | inactive
9 | Cc1ccc(C2=CC(c3ccc(N(C)C)cc3)n3nnnc3N2)cc1 (stereo unspecified) | inactive
10 | Cc1ccc(NC(=S)NC(=O)c2cccs2)cc1F | inactive
11 | CCCCNC(=S)N(Cc1c(C)noc1C)c1ccccc1 | inactive
12 | CC(C)CCn1cnc2c(sc3nc4c(cc32)CSC(C)(C)C4)c1=O | inactive
13 | Nc1nc2ccc(N3CCOCC3)cc2s1 | inactive
14 | Cc1cc(C(=O)N/N=C/c2cccn2C)n[nH]1 | inactive
15 | CCOC(=O)c1cc(-c2ccccc2)sc1NC(=O)CC | inactive
16 | c1ccc2oc(C3=NNC(=NC4CC4)SC3)cc2c1 | inactive
17 | CC(C)NC(=S)N1CCN(S(C)(=O)=O)CC1 | inactive
18 | Cc1ccc(-c2noc(CN3CCC(C(N)=O)CC3)n2)cc1 | inactive
19 | Cc1cc2nc(-c3ccc(SCC(=O)Nc4ccc(S(=O)(=O)NC5CC5)cc4)nc3)[nH]c2cc1C | inactive
20 | COc1cc(OC)cc(C(=O)NNC(=O)c2ccccn2)c1 | inactive
21 | CC12CN(C(=O)c3cccc([N+](=O)[O-])c3)C3(C#N)CC1CCC23C (stereo unspecified) | inactive
